Bioassay records deposited in PubChem BioAssay by National Center for Advancing Translational Sciences (NCATS).
A selection: hits, their analogues and other compounds. The true share with any hit is near 7.5%.
Luc counter: Counterscreen for Luciferase (Kinase-Glo TM) Inhibition | AID 1379, 2008 | Kinase-Glo luciferase, ATP luminescence, 8 min | hit rate 0.28% among 200,000 | Potency, µM (highest dose often 38.3 µM), for inactives: at the top dose activity change, negative = inhibition, usual class: inhibitors; further: on the % scale 0 is the no-effect control and ±100 the full control effect; nearly all actives have a fitted effect of over 60% in size
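Compounds were added to a substrate mix at pH 7.2 (50 mM imidazole, 10 uM ATP, within the enzyme's linear range), followed by Kinase-Glo detection reagent; luminescence was measured after 8 minutes at ambient temperature.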
ELG1 genotox: qHTS screen for small molecules that induce genotoxicity in human embryonic kidney (HEK293T) cells expressing luciferase-tagged ELG1; Potency, µM (titrated, usually from 46 µM), inactives show at the top dose activity change, positive = activation, actives largely listed as activators; AID 504466, 2011; hit rate 1.3% among 330,000; HEK293T ELG1-luciferase reporter, luminescence, 16 h; further: % of control where 0% means no effect; nearly all actives have a fitted effect of over 60% in size
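Cells (2,000/well) expressing the ELG1-luciferase fusion are dosed by pin tool and kept 16 hr at 37 °C, 5% CO2. Signal comes from ONE-Glo luciferase reagent after 30 min at room temperature.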
FLuc modulator: qHTS profiling assay for firefly luciferase inhibitor/activator using purifed enzyme and Km concentrations of substrates (counterscreen for miR-21 project). Luciferin 4-monooxygenase (Photinus pyralis), P08659. purified FLuc, Km substrates, luminescence inhibition. Potency, µM (series often up to 57.5 µM), inactives show at the top dose activity change, negative = inhibition, usual class: inhibitors. hit rate 6.9% among 360,000;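 further: plate controls were vehicle for no effect and reference inhibitor for full effect; nearly all actives have a fitted effect of over 55% in size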
Target sequence (P08659 whole entry, looked up): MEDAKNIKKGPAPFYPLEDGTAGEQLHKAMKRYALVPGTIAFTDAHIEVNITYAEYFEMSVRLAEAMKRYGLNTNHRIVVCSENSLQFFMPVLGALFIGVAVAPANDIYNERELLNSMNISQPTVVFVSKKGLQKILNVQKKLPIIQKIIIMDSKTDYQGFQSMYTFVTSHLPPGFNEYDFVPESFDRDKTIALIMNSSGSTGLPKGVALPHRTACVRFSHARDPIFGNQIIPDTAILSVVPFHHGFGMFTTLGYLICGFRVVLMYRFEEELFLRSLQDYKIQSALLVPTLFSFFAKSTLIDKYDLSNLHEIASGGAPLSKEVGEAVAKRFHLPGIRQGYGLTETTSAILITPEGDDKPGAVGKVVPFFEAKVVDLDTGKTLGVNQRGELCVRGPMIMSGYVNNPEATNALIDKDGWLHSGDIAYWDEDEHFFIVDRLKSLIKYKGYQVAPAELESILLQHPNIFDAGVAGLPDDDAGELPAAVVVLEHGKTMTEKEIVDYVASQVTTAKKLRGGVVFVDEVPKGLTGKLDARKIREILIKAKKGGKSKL
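Biochemical qHTS of compounds, final roughly 60 µM downward over six points, against 10 nM purified firefly luciferase using Km concentrations of substrates (10 uM D-luciferin, 10 uM ATP) in Tris acetate pH 7.5 buffer; luminescence output.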
Rab9 prom act: qHTS Assay for Rab9 Promoter Activators; Huh7 Rab9 promoter-luciferase reporter, luminescence, 24 h; Potency, µM (doses to about 9.22 µM), without a hit: at the highest dose activation, negative = inhibition, usual class: activators; hit rate 2.8% among 320,000; AID 485297, 2010; further: % of control where 0% means no effect; nearly all actives have a fitted effect of over 60% in size
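Huh7 cells stably carrying Rab9 promoter–luciferase reporter, plated 1500 cells/well, compound added after 2 h and incubated 24 h at 37 °C; luciferase luminescence then read after 10 min with detection reagent.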
NPC1 prom act: qHTS Assay for NPC1 Promoter Activators | Huh7 NPC1 promoter luciferase reporter, 24 h | Potency, µM (doses to about 9.22 µM), for inactives: top-dose activation, usual class: activators | hit rate 2.4% among 320,000; further: % of control where 0% means no effect; nearly all actives have a fitted effect of over 60% in size
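Luminescence read-out of NPC1 promoter-driven luciferase in stably transfected Huh7 cells; compounds delivered in DMSO and left 24 h at 37C, 5% CO2, qHTS titration format.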
SMN2 splice up: qHTS Assay for Enhancers of SMN2 Splice Variant Expression; HEK293 SMN2-luciferase splicing reporter, luminescence, 30-36 h; Potency, µM (top dose mostly 46.1 µM), for the others: top-dose activity change, positive = activation, actives largely listed as activators; hit rate 2.8% among 210,000; further: % of control where 0% means no effect; nearly all actives have a fitted effect of over 55% in size
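HEK293 cells carry an SMN2 minigene-luciferase reporter in which exon 7 inclusion puts luciferase in frame. Cells were seeded at 2000 cells/well, attached for 10-12 hours, then exposed to compounds for 30-36 hours at 37C before ONE-Glo luminescence.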
Numbers without * were called inactive; [ ] = another dose, or the depositor's remark. The call rests on the fitted dose curve; in most records, active means well fitted curve in the direction sought with a large enough effect; inconclusive means small, poorly fitted or top-dose-only effect, or another doubt; inactive means no such curve, though single readings can be large; an effect the other way counts as inactive or inconclusive. Potency means the concentration at half of the fitted maximal effect.

What do the screens show for `CC1CCc2nc(NC(=O)c3ccco3)sc2C1` (stereo unspecified)?
Luc counter: -20.9%; ELG1 genotox: inconclusive; FLuc modulator: 0.301µM*; Rab9 prom act: 0.282µM*; NPC1 prom act: 0.447µM*; SMN2 splice up: -24.5%

Results for Cc1ccc2cc(C3CC(c4ccco4)=NN3S(=O)(=O)c3ccccc3)c(Cl)nc2c1 (stereo unspecified) ?
Luc counter: 1.1%; ELG1 genotox: -2.4%; FLuc modulator: 2.9%; Rab9 prom act: -3.9%; NPC1 prom act: -3.0%; SMN2 splice up: 31.6µM*

Results for Cc1ccc(N/C=C(/C#N)c2ccsc2)cc1C ?
Luc counter: 10.3%; FLuc modulator: 2.39µM*; SMN2 splice up: 12.6µM*

What do the screens show for `CC(=O)c1sc(NC(=O)c2ccccc2C)nc1C`?
Luc counter: inconclusive; ELG1 genotox: inconclusive; FLuc modulator: inconclusive; Rab9 prom act: inconclusive; NPC1 prom act: 20.9%; SMN2 splice up: 12.3%

What do the screens show for `COc1ccc(/C=N/NC(=O)c2nc(-c3ccccc3)cc(-c3ccccc3)n2)cc1OC`?
Luc counter: -6.2%; ELG1 genotox: -1.0%; FLuc modulator: 2.39µM*; Rab9 prom act: -3.0%; NPC1 prom act: 3.1%; SMN2 splice up: -37.0%

How did CCOC(=O)c1c(C)[nH]c(C(=O)COC(=O)CNC(=O)C2CCCCC2)c1C do in these assays?
Luc counter: 1.7%; ELG1 genotox: 4.3%; FLuc modulator: 3.01µM*; Rab9 prom act: 7.1%; NPC1 prom act: -0.9%; SMN2 splice up: inconclusive

What do the screens show for `Cc1cccc(NC(=O)c2ccc3oc(=O)c(S(=O)(=O)c4ccc(F)cc4)cc3c2)c1C`?
FLuc modulator: -1.3%; SMN2 splice up: 4.5%

How did COc1ccc(-c2csc(CCN3N=C(C)CC3=O)n2)cc1 do in these assays?
Luc counter: -3.5%; ELG1 genotox: 12.9%; FLuc modulator: inconclusive; Rab9 prom act: -1.0%; NPC1 prom act: -0.1%; SMN2 splice up: 7.6%

What do the screens show for `COc1ccccc1CN=C1Nc2ccccc2CS1`?
Luc counter: -0.8%; ELG1 genotox: 12.8%; FLuc modulator: 23.9µM*; Rab9 prom act: inconclusive; NPC1 prom act: inconclusive; SMN2 splice up: inconclusive

Results for Cc1ccc(-c2nc3ccccc3s2)cc1NC(=O)c1ccc2c(c1)OCO2 ?
Luc counter: 0.0%; ELG1 genotox: -1.1%; FLuc modulator: 4.78µM*; Rab9 prom act: -3.1%; NPC1 prom act: 11.4%; SMN2 splice up: -4.2%

Results for Cc1oc(-c2ccc(-c3ccccc3)cc2)nc1CN1CCN(CC(=O)N(C)C)CC1 ?
Luc counter: -3.3%; ELG1 genotox: inconclusive; FLuc modulator: 5.36µM*; Rab9 prom act: inconclusive; NPC1 prom act: inconclusive

What do the screens show for `COc1cccc(CN2CCSCC2)c1`?
Luc counter: -0.4%; ELG1 genotox: -0.2%; FLuc modulator: 4.6%; Rab9 prom act: -1.9%; NPC1 prom act: -3.9%; SMN2 splice up: 0.3%

Results for Clc1ccccc1Cn1nnc(-c2ccccc2)n1 ?
Luc counter: 1.5%; ELG1 genotox: inconclusive; FLuc modulator: 21.3µM*; Rab9 prom act: inconclusive; NPC1 prom act: 26.7%; SMN2 splice up: inconclusive

How did O=C(Nc1ccc(F)cc1F)c1csc(-c2ccncc2)n1 do in these assays?
Luc counter: 3.5%; ELG1 genotox: 8.8%; FLuc modulator: inconclusive; Rab9 prom act: 11.2%; NPC1 prom act: 14.5%; SMN2 splice up: 8.7%

What do the screens show for `CC(=O)Nc1nonc1-c1nnc(SCC(=O)Nc2cccc(F)c2)n1-c1ccccc1`?
FLuc modulator: -9.6%
